Screens: PubChem, National Center for Advancing Translational Sciences (NCATS)
In the library only some 5.8% were active in any assay of this set; here they are far more common.
KB-V1 MDR tox – qHTS assay for MDR1-selective chemotherapeutics: Primary screen using the drug-selected MDR subline cells KB-V1; 400,000 compounds, 3.4% hits; AID 1347076, 2019; KB-V1 MDR cells viability, CellTiter-Glo, 72 h; Potency, µM (highest dose often 46.1 µM), most hits filed as cytotoxic; note: % is set by controls: 0 for no effect and ±100 for the full control effect; nearly all actives have a fitted effect of over 60% in size
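Luminescent ATP read-out (CellTiter-Glo, 10 min) measures survival of drug-selected KB-V1 MDR cells after 72 h, 37 degrees C compound exposure. Medium: phenol-red-free DMEM, 10% FBS. Values from fitted concentration-response curves.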
SW480 rereplic – A quantitative high throughput screen for small molecules that induce DNA re-replication in SW480 colon adenocarcinoma cells; 340,000 compounds, 1.8% hits; SW480 DNA re-replication, Hoechst DNA content imaging, 48 h; Potency, µM (doses to about 46.1 µM), without a hit: at the top dose re-replication activation, hits mostly activators; note: % of control where 0% means no effect; nearly all actives have a fitted effect of over 55% in size
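First, 250 cells per well were seeded. Next, compound or vehicle (23 nL) was pinned in, plates sat 48 hr at 37 C. Finally Hoechst was added for 40 min before fluorescence scanning.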
PINK1 modulator – A Quantitative High throughput Screen to Identify Chemical Modulators of PINK1 Expression. PINK1 immunofluorescence, high-content cytometry, 24 h. Potency, µM (doses to about 76.6 µM), for inactives: top-dose activation (PINK1 increase), usual class: activators. 410,000 compounds, 0.2% hits. AID 624263, 2012; active = well fitted activation curve with a large enough effect; inconclusive = small, poorly fitted or top-dose-only effect; cell line not stated here; note: % of control where 0% means no effect; nearly all actives have a fitted effect of over 65% in size
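Stable cell line treated 24 h with compounds at 5 concentrations (CCCP controls), then fixed and immunostained for PINK1 plus nuclear and cell stains; PINK1 immunofluorescence quantified by laser-scanning microplate cytometry.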
MCF10A rerep – A quantitative high throughput screen for small molecules that induce DNA re-replication in MCF 10a normal breast cells; MCF 10A DNA re-replication, Hoechst nuclear intensity, 48 h; Potency, µM (titrated, usually from 46.1 µM), for the others: at the top dose activity, positive = re-replication, actives largely listed as activators; 350,000 compounds, 2.9% hits; AID 624296, 2012; note: % of control where 0% means no effect; nearly all actives have a fitted effect of over 50% in size
KB-3-1 tox – qHTS assay for MDR1-selective chemotherapeutics: Primary screen using the parental adenocarcinoma cell KB-3-1; AID 1347075, 2019; 400,000 compounds, 1.4% hits; KB-3-1 viability, CellTiter-Glo ATP luminescence, 72 h; Potency, µM (doses to about 46.1 µM), hits mostly cytotoxic; note: % is set by controls: 0 for no effect and ±100 for the full control effect; nearly all actives have a fitted effect of over 60% in size
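Parental KB-3-1 adenocarcinoma cells in phenol-red-free DMEM with 10% FBS were pin-treated with compounds at several concentrations, incubated 72 h at 37 °C, and viability read by CellTiter-Glo luminescence; concentration-effect curves were fitted after normalization.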
12-LOX inh – Primary qHTS assay for inhibitors of human arachidonate 12S-lipoxygenase (ALOX12): Round 2 | Polyunsaturated fatty acid lipoxygenase ALOX12 (Homo sapiens), P18054 | purified 12hLO, xylenol orange hydroperoxide absorbance | Potency, µM (titrated, usually from 108 µM), inactives show top-dose activity change, negative = inhibition, hits mostly inhibitors | 580,000 compounds, 1.1% hits | AID 1671190, 2021; note: % is set by controls: 0 for no effect and ±100 for the full control effect
Target sequence (P18054 whole entry, looked up): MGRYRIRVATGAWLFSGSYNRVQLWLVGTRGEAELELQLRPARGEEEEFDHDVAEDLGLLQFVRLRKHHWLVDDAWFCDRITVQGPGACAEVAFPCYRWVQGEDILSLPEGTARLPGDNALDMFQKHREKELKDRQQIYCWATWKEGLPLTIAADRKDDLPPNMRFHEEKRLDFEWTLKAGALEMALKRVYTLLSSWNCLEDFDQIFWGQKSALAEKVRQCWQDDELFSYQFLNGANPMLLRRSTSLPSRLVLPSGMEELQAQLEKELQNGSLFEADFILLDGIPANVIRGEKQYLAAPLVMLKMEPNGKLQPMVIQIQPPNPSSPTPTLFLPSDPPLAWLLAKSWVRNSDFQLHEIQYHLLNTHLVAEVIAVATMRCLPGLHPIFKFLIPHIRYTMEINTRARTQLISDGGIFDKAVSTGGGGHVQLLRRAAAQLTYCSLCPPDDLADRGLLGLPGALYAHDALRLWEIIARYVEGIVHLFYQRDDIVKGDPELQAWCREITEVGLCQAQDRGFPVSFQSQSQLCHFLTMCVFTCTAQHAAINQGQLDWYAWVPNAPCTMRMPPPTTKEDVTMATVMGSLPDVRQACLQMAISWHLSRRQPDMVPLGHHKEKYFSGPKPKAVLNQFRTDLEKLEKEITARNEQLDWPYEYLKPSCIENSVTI
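Hydroperoxide product was detected by ferrous iron/xylenol orange as the 573 to 405 nm absorbance ratio. Arachidonic acid at 40 uM (final) was turned over for 30 min at room temperature by 150 nM human 12hLO, pH 7.0 Hepes buffer, after 15 min compound preincubation.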
An asterisk follows results filed as active; [ ] = another dose, or the depositor's remark. Unless noted, calls come from the whole dose curve; as a rule, active = well fitted curve in the direction sought with a large enough effect; inconclusive = small, poorly fitted or top-dose-only effect, or another doubt; inactive = no such curve, though single readings can be large; an effect the other way counts as inactive or inconclusive. Potency is the fitted concentration of half-maximal effect.

How did O=C(Nc1cccnc1)c1cc2c(ccc3ccccc32)o1 do in these assays?
KB-V1 MDR tox: 13µM*; SW480 rereplic: -4.1%; PINK1 modulator: -3.2%; MCF10A rerep: 12.5%; KB-3-1 tox: inconclusive

What do the screens show for `O[C@H]1CC[C@@H](Cc2cc(-c3ccccc3)on2)O[C@@H]1CNC1CCCCC1`?
12-LOX inh: 8.9%[176 µM]

Results for Cc1ccc(OCC(=O)N2CCN(c3ccc([N+](=O)[O-])c(N4CCOCC4)c3)CC2)cc1 ?
KB-V1 MDR tox: inconclusive; SW480 rereplic: 2.0%; PINK1 modulator: 4.3%[38.3 µM]; MCF10A rerep: -20.4%; KB-3-1 tox: inactive; 12-LOX inh: -13.9%

What do the screens show for `CCCc1ccc(NC(=O)CC2(C(=O)O)CCCC2)cc1`?
12-LOX inh: 1.8%

What do the screens show for `O=C(Nc1ncc([N+](=O)[O-])s1)c1cccc([N+](=O)[O-])c1`?
KB-V1 MDR tox: inconclusive; SW480 rereplic: 1.5%; PINK1 modulator: 14.1µM*; MCF10A rerep: 1.1%; KB-3-1 tox: inactive; 12-LOX inh: 0.0%

How did CCc1nn(C(C)C(=O)N2CCN(c3cccc(C(F)(F)F)c3)CC2)c(=O)c2cc3occc3n12 (configuration not stated) do in these assays?
KB-V1 MDR tox: 8.2µM*; PINK1 modulator: 0.1%; KB-3-1 tox: 13µM*; 12-LOX inh: 0.0%

How did COc1ccc(OCc2cc(C(=O)NCCc3nc(C)c(C)s3)no2)c(Cl)c1 do in these assays?
12-LOX inh: 8.3%

How did COc1ccc(-c2nc3cnc(Nc4cccc(OC)c4)nc3n(C[C@H]3CCCO3)c2=O)cc1 do in these assays?
PINK1 modulator: 25.1µM*; 12-LOX inh: inconclusive

How did COCCn1ccc2nc(C)c(C(=O)N3CCN(c4ccccc4)CC3)cc2c1=O do in these assays?
12-LOX inh: 34.1%

How did N#CCC(=O)Nc1ncc(Cc2ccccc2Cl)s1 do in these assays?
KB-V1 MDR tox: inactive; SW480 rereplic: inconclusive; PINK1 modulator: 1.4%; MCF10A rerep: 14.6µM*; KB-3-1 tox: inactive; 12-LOX inh: 0.0%

Results for CC(C)Cn1c(Cn2cccn2)nc2cc(NC(=O)COc3ccc(Cl)cc3)ccc21 ?
12-LOX inh: -24.9%

What do the screens show for `CCOC(=O)N1CCN(Cc2cc(Cl)c3cccnc3c2O)CC1`?
KB-V1 MDR tox: inactive; SW480 rereplic: 4.61µM*; PINK1 modulator: 8.2%; MCF10A rerep: inconclusive; KB-3-1 tox: inconclusive; 12-LOX inh: inconclusive

Results for Cc1ccc2cccc(Oc3ccc([N+](=O)[O-])cc3[N+](=O)[O-])c2n1 ?
KB-V1 MDR tox: inconclusive; SW480 rereplic: -1.9%; PINK1 modulator: 9.5%; MCF10A rerep: 5.8%; KB-3-1 tox: inactive; 12-LOX inh: 3.7%

How did N#C/C(=C\c1ccc(O)c([N+](=O)[O-])c1)c1nc2ccccc2s1 do in these assays?
KB-V1 MDR tox: inconclusive; SW480 rereplic: 28.1%; PINK1 modulator: inconclusive; MCF10A rerep: inconclusive; KB-3-1 tox: inactive; 12-LOX inh: 22.4µM*

What do the screens show for `COc1cncc(Nc2ncc(-c3cccc(F)c3)c3c2OCC3)c1`?
12-LOX inh: 30.8%[176 µM]

What do the screens show for `Cn1cc(CN2CCC(C(O)c3cccs3)CC2)c(-c2cccc(Cl)c2)n1` (configuration not stated)?
KB-V1 MDR tox: inactive; SW480 rereplic: -11.1%; PINK1 modulator: -1.5%; MCF10A rerep: 5.2%; KB-3-1 tox: inactive; 12-LOX inh: 4.1%

How did COc1cc(C(=O)NC(=S)N(CCc2ccccc2)CCc2ccccc2)cc(OC)c1OC do in these assays?
KB-V1 MDR tox: 2.31µM*; SW480 rereplic: inconclusive; PINK1 modulator: inconclusive; MCF10A rerep: inconclusive; KB-3-1 tox: inconclusive; 12-LOX inh: inconclusive

Results for O=C(Nc1nc(-c2ccccc2)cs1)c1cccc([N+](=O)[O-])c1 ?
KB-V1 MDR tox: 23.1µM*; SW480 rereplic: -2.3%; PINK1 modulator: 7.0%[38.3 µM]; MCF10A rerep: inconclusive; KB-3-1 tox: inactive; 12-LOX inh: -36.6%

Results for O=C(c1ccccc1Cl)N1CCN(S(=O)(=O)c2cccs2)CC1 ?
KB-V1 MDR tox: inactive; SW480 rereplic: 4.7%; PINK1 modulator: -1.5%; MCF10A rerep: -0.4%; KB-3-1 tox: inactive; 12-LOX inh: inactive

How did CC(=O)NC12CC3CC(CC(C3)C1)C2 do in these assays?
12-LOX inh: 7.5%

What do the screens show for `COc1cccc(NC(=O)COc2ccc3c(C)cc(=O)oc3c2)c1`?
12-LOX inh: -9.0%

What do the screens show for `CCCCOc1ccc(-c2cn3ccccc3n2)cc1[N+](=O)[O-]`?
KB-V1 MDR tox: inconclusive; SW480 rereplic: 25.8%; PINK1 modulator: 4.0%; MCF10A rerep: 11.6µM*; KB-3-1 tox: inactive; 12-LOX inh: -25.9%

How did Cc1cc(C)n(-c2ccc(C(=O)Nc3sccc3C(N)=O)cc2)n1 do in these assays?
KB-V1 MDR tox: 29.1µM*; SW480 rereplic: -4.7%; PINK1 modulator: -1.4%; MCF10A rerep: inconclusive; KB-3-1 tox: inconclusive; 12-LOX inh: 2.1%

What do the screens show for `CCOc1ccc(C2c3cc(OC)c(OC)cc3CC(=O)N2c2ccc(OC)cc2)cc1` (configuration not stated)?
KB-V1 MDR tox: inconclusive; SW480 rereplic: 14.6µM*; PINK1 modulator: 13.5%[38.3 µM]; MCF10A rerep: 124.0%; KB-3-1 tox: 18.4µM*; 12-LOX inh: 13.6%

How did O=[N+]([O-])c1cc(/C=N/O)ccc1SCc1ccccc1Cl do in these assays?
KB-V1 MDR tox: 20.6µM*; SW480 rereplic: inconclusive; PINK1 modulator: -1.2%[38.3 µM]; MCF10A rerep: inconclusive; KB-3-1 tox: inactive; 12-LOX inh: inconclusive

What do the screens show for `COc1ccc(-n2c(=O)c(-c3ccc(Cl)cc3)nc3cnc(N(C)C)nc32)cc1`?
PINK1 modulator: 1.8%; 12-LOX inh: 11.2µM*

Results for COc1ccc(NS(=O)(=O)c2ccc(-c3cc(C(F)(F)F)on3)s2)cc1 ?
12-LOX inh: -23.8%

What do the screens show for `Cc1cc(C)n2nc(N(Cc3ccc(C#N)cc3)S(=O)(=O)c3ccc(Cl)cc3)nc2n1`?
12-LOX inh: -4.2%

What do the screens show for `CC(C)CNC(=O)CCNC(=O)c1ccccc1`?
12-LOX inh: 3.2%
